Most compounds without a hit are left out; they make up all but 1.6% or so of the library.
Arbovirus anti: blocks arbovirus infection; arbovirus infection cell-based antiviral screen; inhibition, % at 10 µM; actives 0.37% (n = 200,000); AID 1251; in the data active means inhibition above about 30%
S1P4 antag: blocks the human S1P4 receptor | S1P4-expressing cells, antagonist mode, reporter read-out | inhibition, % at 4.98 µM | actives 0.26% (n = 220,000) | AID 1510; in the data active means inhibition above about 29%;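 further: 0% = wells stimulated with agonist and 100% = vehicle wells without agonist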
S1P4 agonist: agonists of human S1P4 receptor | S1P4-expressing cell line, agonist reporter assay | O95977 | activation, % at 4.98 µM | AID 1509 | actives 0.35% (n = 220,000); in the data active means activation above about 11%;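 further: 0% = DMSO vehicle and 100% = reference agonist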
S1P3 antag-1: S1P3 (human) receptor antagonism. CHO S1P3 NFAT-BLA reporter, FRET fluorescence, antagonist mode. Q99500. actives 0.27% (n = 170,000). inhibition, % at 4.98 µM;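 active means inhibition above the plate cutoff, the mean inhibition of test wells on that plate plus 3 SD, cut at about 28% in these data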;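 further: cells challenged with S1P at its EC80 of 0.8 µM; blue over green emission ratio from cleaved BLA substrate after 4 h stimulation; 0% = S1P-stimulated wells and 100% = unstimulated DMSO-only wells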
DTT redox prof: compounds producing H2O2 with reducing agent – biochemical, NIH compound library profiling, artefact control for MLSCN library redox annotation, primary screen. actives 0.03% (n = 200,000). DTT-dependent redox cycling H2O2, phenol red/HRP absorbance; 100% = 100 µM peroxide control, 0% = buffer. activation, % at 10 µM;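 active means activation of at least 50% relative to the plate's high and low controls in the primary single-dose screen; inactive means activation below 50%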;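 further: compound incubated with DTT at 0.8 mM final as the reducing agent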
p97 inhibitor: human p97 ATPase inhibition; recombinant p97 ATPase, Kinase-Glo ATP luminescence, 3 h; inhibition, % at 8 µM; AID 1481; actives 0.42% (n = 220,000); in the data active means inhibition above about 15%;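 further: 0% = DMSO vehicle and 100% = wells lacking enzyme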
S1P3 antag-2: confirmation of human S1P3 receptor antagonists. shares compounds with S1P3 antag-1. CHO S1P3 NFAT-BLA reporter, FRET, antagonist mode. inhibition, % at 4.98 µM. actives 30% (n = 240). AID 1429;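 active means inhibition above the hit threshold that was computed for the earlier primary screen, cut at about 30% in these data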;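 further: 0% = S1P-stimulated wells and 100% = unstimulated DMSO-only wells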
DTT redox conf: generates H2O2 by DTT-dependent redox cycling, confirmed in dose response; shares compounds with DTT redox prof; phenol red-HRP absorbance; EC50, µM; actives 40% (n = 60);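 active means EC50 under a set limit for hydrogen peroxide production with the reducing agent DTT present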
p97 inh conf: human p97 ATPase inhibition, confirmation; AID 1517; recombinant p97 ATPase, Kinase-Glo ATP luminescence; actives 44% (n = 760); inhibition, % at 8 µM; shares compounds with p97 inhibitor;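 active means percent inhibition of p97 ATPase above a set limit, the primary screen's mean plus 3 SD, cut at about 15% in these data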;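 further: 0% = DMSO wells and 100% = wells lacking p97 protein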
S1P4 agonist cf: confirmation of human S1P4 receptor agonists; shares compounds with S1P4 agonist; S1P4 agonist cell-based reporter assay; activation, % at 4.98 µM; actives 7% (n = 740); AID 1523; in the data active means activation above about 12%;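 further: 0% = vehicle and 100% = full reference agonist response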
S1P1 ag: activates human S1P1, counter-screen for S1P4 agonists. AID 1563. shares compounds with S1P4 agonist. S1P1 agonist cell-based assay, activation. activation, % at 4.98 µM. actives 4% (n = 740); in the data active means activation above about 21%;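 further: 0% = vehicle wells and 100% = reference agonist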
Target sequence (P21453 whole entry, looked up): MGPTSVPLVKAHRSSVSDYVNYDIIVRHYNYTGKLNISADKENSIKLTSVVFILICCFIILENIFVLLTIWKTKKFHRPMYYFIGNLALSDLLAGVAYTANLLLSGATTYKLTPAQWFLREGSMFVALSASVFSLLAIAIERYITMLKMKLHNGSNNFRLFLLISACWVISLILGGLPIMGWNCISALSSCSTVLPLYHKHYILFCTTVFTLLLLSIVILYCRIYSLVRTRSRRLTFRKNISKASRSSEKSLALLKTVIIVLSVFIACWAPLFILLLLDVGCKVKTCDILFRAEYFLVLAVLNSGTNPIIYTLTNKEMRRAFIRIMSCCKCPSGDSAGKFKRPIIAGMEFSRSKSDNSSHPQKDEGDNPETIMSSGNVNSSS
S1P4 antag cf: human S1P4 antagonism, confirmation. S1P4-expressing cell line, antagonist mode, reporter read-out. shares compounds with S1P4 antag. inhibition, % at 4.98 µM. actives 71% (n = 520); in the data active means inhibition above about 30%
S1P1 antag: human S1P1 antagonism as S1P4 antagonist counter-screen | shares compounds with S1P4 antag | cell-based S1P1 antagonist counterscreen, inhibition | inhibition, % at 4.98 µM | actives 37% (n = 520) | AID 1564; in the data active means inhibition above about 40%;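 further: receptor stimulated with S1P near its EC80; 0% = agonist stimulated wells and 100% = vehicle only wells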
Starred values were filed as active, the others as inactive; / = no result given.

SMILES	Arbovirus anti	S1P4 antag	S1P4 agonist	S1P3 antag-1	DTT redox prof	p97 inhibitor	S1P3 antag-2	others
O=C(/C=C/c1cn(CC(O)CN2CCCCC2)c2ccccc12)c1cccs1 (stereo unspecified)	-32	31*	1	32*	0	5	9	S1P4 antag cf=53*;S1P1 antag=46*
Cc1cc(/C=C2/C(=O)NN(c3ccccc3)C2=O)c(C)n1-c1cccc(O)c1	-8	-13	0	3	1	6	/
Cc1cc(C(=O)CSc2nc3ccccc3c(=O)n2C)c(C)n1CC1CCCO1 (stereo unspecified)	-2	-29	196*	33*	0	0	37*	S1P4 agonist cf=-2;S1P1 ag=3
O=[N+]([O-])c1c(NCc2ccco2)ccc2nonc12	/	0	0	106*	/	18*	-16	p97 inh conf=9
CN(C)c1ccc(/C=C(/NC(=O)c2ccccc2)C(=O)N/N=C/c2ccc([N+](=O)[O-])c(O)c2)cc1	-1	-18	-1	/	-3	7	/
Cc1cccc(N(C(=O)Nc2ccc(Cl)cc2)C2=NCC(C)S2)n1 (stereo unspecified)	-7	-8	1	4	0	0	/
CC(C)OC(=O)/C(=C\c1cccc2ccccc12)NC(=O)c1ccccc1	6	12	1	37*	0	1	24
CCOC(=O)N=Nc1c2ccccc2c2nc3no[nH]c3nc12	-30	-8	1	31*	-2	2	109*
CC1(C)CC2(CC(c3ccccc3)c3ccc(O)cc3O2)NC(=S)N1 (stereo unspecified)	3	-23	2	-15	-1	5	/
CCOC(=O)c1ccc(S(=O)(=O)Nc2cc(C(=O)O)ccc2Cl)cc1	1	-73	-3	-21	0	-1	/
Cc1ccc(NC(=S)N2CCOCC2)cc1	3	-10	0	-7	0	9	/
COCCCNC(=S)NNC(=O)c1csc2ccccc12	5	2	1	-10	0	3	/
Nc1nc(SCn2nnc3ccccc3c2=O)n[nH]1	12	6	-2	-8	0	14	/
Cc1ccc(NC2=C/C(=N/S(=O)(=O)c3cccs3)c3ccccc3C2=O)cc1C	-12	-4	2	-18	-1	-3	/
CN1CCN(/N=C/c2ccc(-c3ccc([N+](=O)[O-])cc3Cl)o2)CC1	-10	12	0	54*	2	0	20
CC(C)(C)c1ccc(C(=O)Nc2cccc3c(=O)[nH][nH]c(=O)c23)cc1	-5	5	0	38*	-1	4	6
Cc1nc2ccc(NC(=O)c3cc(S(=O)(=O)N(C)c4ccccc4)ccc3Cl)cc2s1	10	-7	4	30*	1	0	10
COCCN(CCOC)c1ncnc2c1cnn2-c1ccc(Cl)cc1	8	5	-1	/	-1	-8	/
CCOc1ccc(N(CC(=O)NCC2CCCO2)S(=O)(=O)c2ccc(SC)cc2)cc1 (stereo unspecified)	-3	-4	2	/	0	-5	/
CC(C)(C)C(=O)/C=C(\N)c1ccncc1	-3	8	0	-3	2	3	/
O=C(COC(=O)c1ccccc1C(=O)c1ccc(Cl)c([N+](=O)[O-])c1)NC1CCCCCC1	-31	20	-3	/	0	2	/
O=C(NCC(=O)N(CC1CCCO1)C1(C(=O)NC2CCCCC2)CCCCC1)c1ccccc1 (stereo unspecified)	-4	-7	0	/	0	0	/
COC(=O)c1sccc1N/N=C/c1cccc(Oc2ccccc2)c1	5	-23	1	7	1	-1	/
CC1=CCC2C(=O)N(c3ccc(N4CCOCC4)cc3)C(=O)C2C1 (stereo unspecified)	/	4	1	0	/	5	/
O=C1c2cccc3c(N4CCCCC4)ccc(c23)C(=O)N1c1cccc(O)c1	9	19	1	51*	0	4	45*
SMILES	Arbovirus anti	S1P4 antag	S1P4 agonist	S1P3 antag-1	DTT redox prof	p97 inhibitor	S1P3 antag-2	others
CCCNC(=O)Cn1cnc2sc(C(=O)N3CCN(Cc4ccc5c(c4)OCO5)CC3)c(C)c2c1=O	30	-13	0	30*	0	1	-15
Cc1nc(NC(=O)c2ccccc2)sc1-c1csc(Nc2ccc(C(=O)O)cc2)n1	/	-15	1	-11	/	15*	/	p97 inh conf=15*
CN(CCO)c1nc(N)c(C#N)c(CC#N)c1C#N	/	5	2	1	/	3	/
Cc1cc(C)c(S(=O)(=O)/N=C2/C=C(Sc3ncn[nH]3)C(=O)c3ccccc32)cc1C	-37	0	1	-11	143*	13	/	DTT redox conf=23*
Cc1cc(C)c2c(n1)sc1c(=O)[nH]c(SCc3ccccc3)nc12	-2	-6	-1	/	-2	0	/
Cc1ccc(NC(=O)CN(C)C(=O)c2nn(C)c(=O)c3ccccc23)cc1	/	3	0	2	/	8	/
Cc1ccc(NC(=O)c2sc(=S)n(-c3cc(C)ccc3F)c2N)cc1	4	-8	-3	30*	-1	-3	6
CCOC(=O)c1c2c(n(C)c1C)C(=O)C(=O)c1ccc(Br)cc1-2	/	-4	0	/	322*	7	/	DTT redox conf=0.04*
CCCn1c(C(C)C)n[nH]c1=S	/	-6	1	-22	/	9	/
C=CCN1C(=O)C(CC(=O)Nc2ccc(OCCC)cc2)N(CCCN2CCN(Cc3ccccc3)CC2)C1=S (stereo unspecified)	-28	-3	-1	38*	-1	-3	0
O=C(NC(Nc1nc2ccc([N+](=O)[O-])cc2s1)(C(F)(F)F)C(F)(F)F)c1ccccc1Cl	-36	43*	-1	70*	1	11	53*	S1P4 antag cf=64*;S1P1 antag=-2
